# Results: PubChem BioAssay (NCATS)
# Results filed as inconclusive are left out. Where a call stands in place of a potency, no number is given. Active and inactive are the calls of the source. Unless noted, calls come from the whole dose curve; as a rule, active = well fitted curve in the direction sought with a large enough effect; inconclusive = small, poorly fitted or top-dose-only effect, or another doubt; inactive = no such curve, though single readings can be large; an effect the other way counts as inactive or inconclusive.
# Columns and labels:
# [1] = biological target: Cytochrome P450 2D6 (Homo sapiens) (UniProt P10635); assay: qHTS Assay for Inhibitors and Substrates of Cytochrome P450 2D6 (AID 891); conditions: recombinant CYP2D6, luciferin-ME EGE luminescence; note: potency is the fitted concentration of half-maximal effect; nearly all actives have a fitted effect of over 60% in size
# Sequence of Cytochrome P450 2D6 (Homo sapiens) (P10635 whole entry, looked up): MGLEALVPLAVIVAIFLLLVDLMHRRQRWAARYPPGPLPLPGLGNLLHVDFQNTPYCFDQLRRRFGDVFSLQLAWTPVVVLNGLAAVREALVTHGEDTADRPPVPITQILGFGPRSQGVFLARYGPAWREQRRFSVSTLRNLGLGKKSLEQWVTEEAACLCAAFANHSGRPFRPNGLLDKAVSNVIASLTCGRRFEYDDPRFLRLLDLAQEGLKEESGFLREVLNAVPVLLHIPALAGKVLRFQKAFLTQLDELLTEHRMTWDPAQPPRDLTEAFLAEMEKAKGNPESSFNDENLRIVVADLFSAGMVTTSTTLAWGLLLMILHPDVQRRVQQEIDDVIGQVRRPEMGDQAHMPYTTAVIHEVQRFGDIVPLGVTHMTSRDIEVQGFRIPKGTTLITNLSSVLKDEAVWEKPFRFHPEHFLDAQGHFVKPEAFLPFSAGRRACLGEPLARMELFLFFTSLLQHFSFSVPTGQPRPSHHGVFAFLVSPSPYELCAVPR
# Summary of the method: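 Luminescent read-out of luciferin formed by 5 nM human CYP2D6 demethylating 30 uM Luciferin-ME EGE (Km level) over 60 min at room temperature after NADPH regeneration addition. Data normalized to full inhibition by 1.43 uM quinidine.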
# [2] = qHTS Assay for Identification of Small Molecule Antagonists for NFkB Signaling Pathway (AID 895; active = well fitted inhibition curve with a large enough effect in the signal ratio, with a control signal flat, not every such curve was filed as active; the % refers to the signal ratio); conditions: NFkB beta-lactamase reporter cells, FRET ratio 460/530, stimulated with 10 pM TNF alpha; series mostly up to 38.3 µM
# Summary of the method: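 ME-180 NFkB-bla cells (beta-lactamase under NFkB response element), plated overnight, treated with compound then 10 pM TNF alpha (about EC50) for 5 hrs at 37 C. LiveBLAzer FRET read at 460/530 nm emission, 405 nm excitation.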
# [3] = biological target: Cytochrome P450 2C19 (Homo sapiens) (UniProt P33261); assay: qHTS Assay for Inhibitors and Substrates of Cytochrome P450 2C19 (AID 899); conditions: recombinant CYP2C19, luciferin-H EGE luminescence; note: potency is the fitted concentration of half-maximal effect; nearly all actives have a fitted effect of over 60% in size
# Sequence of Cytochrome P450 2C19 (Homo sapiens) (P33261 whole entry, looked up): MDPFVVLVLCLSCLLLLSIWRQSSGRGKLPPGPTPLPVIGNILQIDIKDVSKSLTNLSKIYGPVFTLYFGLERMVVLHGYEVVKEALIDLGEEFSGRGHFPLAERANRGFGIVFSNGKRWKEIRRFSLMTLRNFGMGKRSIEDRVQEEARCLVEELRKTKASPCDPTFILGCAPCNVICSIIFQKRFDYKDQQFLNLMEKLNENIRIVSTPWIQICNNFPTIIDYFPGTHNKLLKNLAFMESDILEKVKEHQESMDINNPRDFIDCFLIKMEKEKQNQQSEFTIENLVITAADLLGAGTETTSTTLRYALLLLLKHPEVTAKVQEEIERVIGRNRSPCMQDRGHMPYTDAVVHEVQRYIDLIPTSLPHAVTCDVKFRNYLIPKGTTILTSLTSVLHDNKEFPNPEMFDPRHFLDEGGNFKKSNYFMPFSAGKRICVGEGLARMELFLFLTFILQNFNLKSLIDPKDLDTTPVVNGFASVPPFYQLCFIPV
# Summary of the method: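 5 nM human CYP2C19 with 10uM Luciferin-H EGE (at KM) in 50mM KPO4, compound preincubated 10 min at 37C, then NADPH regeneration for 60 min at 37C. Luciferin read by luminescence after detection reagent; normalized to 57uM ketoconazole as full inhibition.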
# [4] = Confirmation and Secondary Assay for Modulators of Hemoglobin Beta Chain Splicing at IVS2 654 locus (AID 910); conditions: HeLa EGFP-654 splicing reporter, GFP fluorescence, 48 h; series mostly up to 46.1 µM;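 note: HeLa cells stably carrying EGFP split by mutant beta-globin IVS2-654 intron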
# Summary of the method: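 HeLa cells stably expressing EGFP interrupted by β-globin IVS2-654 intron, seeded overnight in Opti-MEM/2% FCS, then treated 2 days at 37 °C. Restored splicing read as total peak GFP intensity per well by laser scanning cytometry (488 nm excitation, 500–520 nm emission); 500 nM antisense PNA as control.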
# [5] = biological target: Cytochrome P450 3A4 (Homo sapiens) (UniProt P08684); assay: qHTS Assay for Inhibitors and Substrates of Cytochrome P450 3A4 (AID 884); conditions: recombinant CYP3A4, Luciferin-PPXE luminescence; series mostly up to 57.1 µM; note: nearly all actives have a fitted effect of over 50% in size
# Sequence of Cytochrome P450 3A4 (Homo sapiens) (P08684 whole entry, looked up): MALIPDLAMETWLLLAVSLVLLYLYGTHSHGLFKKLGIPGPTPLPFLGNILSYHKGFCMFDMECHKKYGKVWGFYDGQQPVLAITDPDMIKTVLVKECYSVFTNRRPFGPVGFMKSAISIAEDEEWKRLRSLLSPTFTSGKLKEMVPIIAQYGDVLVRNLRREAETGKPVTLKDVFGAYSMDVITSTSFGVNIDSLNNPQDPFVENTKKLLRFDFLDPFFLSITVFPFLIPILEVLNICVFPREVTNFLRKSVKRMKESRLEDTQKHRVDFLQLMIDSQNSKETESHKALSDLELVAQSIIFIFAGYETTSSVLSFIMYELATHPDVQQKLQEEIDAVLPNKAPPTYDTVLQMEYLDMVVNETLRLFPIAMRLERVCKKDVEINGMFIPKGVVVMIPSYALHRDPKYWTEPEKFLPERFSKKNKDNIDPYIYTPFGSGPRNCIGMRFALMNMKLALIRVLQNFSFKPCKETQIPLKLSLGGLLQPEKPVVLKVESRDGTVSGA
# Summary of the method: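 Luminescent readout of luciferin produced by CYP3A4 (20 nM) dealkylation of Luciferin-PPXE, 25 uM (its KM). NADPH-driven reaction ran 60 min at RT after 10 min compound preincubation; data scaled to 57 uM ketoconazole as 100% inhibition.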
# [6] = biological target: Cytochrome P450 3A4 (Homo sapiens) (UniProt P08684); assay: qHTS Assay for Activators of Cytochrome P450 3A4 (AID 885); conditions: recombinant CYP3A4, Luciferin-PPXE luminescence, 60 min; series mostly up to 57.1 µM; note: nearly all actives have a fitted effect of over 65% in size
# Summary of the method: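 Luminescent readout of luciferin formed from 25 uM Luciferin-PPXE (KM level) by 20 nM CYP3A4 in 200 mM KPO4, with 60 min NADPH-driven reaction at room temperature after 10 min compound exposure. Ketoconazole (57 uM) defined 100% inhibition.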
structure (smiles),measurement,setting,value
COc1cc(N)c(Cl)cc1C(=O)NC1CCN(Cc2ccccc2)CC1,Potency,[1],0.0126 µM (active)
O=C(CCCN1CC=C(n2c(=O)[nH]c3ccccc32)CC1)c1ccc(F)cc1,Potency,[1],3.16 µM (active)
CN=C(N)NCCC[C@H](N)C(=O)O,outcome,[2],inactive
NC(N)=NCc1cccc(I)c1,outcome,[2],inactive
CN(C)CCC[C@@]1(c2ccc(F)cc2)OCc2cc(C#N)ccc21,Potency,[3],3.16 µM (active)
COc1ccc(C(=O)c2ccccc2O)c(O)c1,outcome,[4],inactive
CCN(CC)CCOc1ccc2c(c1)C(=O)c1cc(OCCN(CC)CC)ccc1-2,Potency,[5],inactive
same,outcome,[4],inactive
COC(=O)C(c1ccccc1Cl)N1CCc2sccc2C1 (stereo unspecified),outcome,[4],inactive
CCc1cc(Cl)c(OC)c(C(=O)NC[C@@H]2CCCN2CC)c1O,Potency,[1],0.0501 µM (active)
Nc1ccc(S(=O)(=O)Nc2cnc3ccccc3n2)cc1,outcome,[6],inactive
same,outcome,[4],inactive
CCCCCCCCNC(C)C(O)c1ccc(SC(C)C)cc1 (stereo unspecified),outcome,[4],inactive
COc1ccc(-c2cc(C(F)F)nn2-c2ccc(S(N)(=O)=O)cc2)cc1F,Potency,[5],inactive
same,outcome,[4],inactive
O=C1C(CCS(=O)c2ccccc2)C(=O)N(c2ccccc2)N1c1ccccc1 (stereo unspecified),outcome,[6],inactive
same,outcome,[4],inactive
CN1CCC(OC(c2ccccc2)c2ccccc2)CC1,outcome,[4],inactive
CCC(Cc1c(I)cc(I)c(N)c1I)C(=O)O (stereo unspecified),Potency,[5],inactive
same,outcome,[4],inactive
Cc1c(-c2ccccc2)oc2c(C(=O)OCCN3CCCCC3)cccc2c1=O,outcome,[6],inactive
same,Potency,[1],7.94 µM (active)
O=C(O)P(=O)(O)O,Potency,[5],inactive
same,outcome,[4],inactive
O=C(O)CCC(=O)Nc1ccc(S(=O)(=O)Nc2nccs2)cc1,outcome,[4],inactive
CCOC(=O)c1ccc(N)cc1,outcome,[6],inactive
same,outcome,[4],inactive
Cc1cc(C)cc(OCC2CNC(=O)O2)c1 (stereo unspecified),Potency,[5],inactive
same,outcome,[4],inactive
c1ccc(CC2=NCCN2)cc1,outcome,[4],inactive
CC(=O)NCCCCCC(=O)O,Potency,[5],inactive
same,outcome,[4],inactive
CCCCCN=C(N)N/N=C/c1c[nH]c2ccc(OC)cc12,Potency,[5],inactive
same,outcome,[4],inactive
Cc1cc(-c2ccccc2)nnc1NCCN1CCOCC1,outcome,[6],inactive
same,outcome,[4],inactive
CN(C)C(=O)Nc1ccc(Cl)c(Cl)c1,Potency,[5],inactive
same,outcome,[4],inactive
CC[C@H](c1ccc(O)cc1)[C@@H](CC)c1ccc(O)cc1,outcome,[6],inactive
CCN1CCCC(OC(=O)C(c2ccccc2)c2ccccc2)C1 (stereo unspecified),outcome,[4],inactive
CCN(CC)CCNc1ccc(CO)c2sc3ccccc3c(=O)c12,outcome,[6],inactive
same,Potency,[1],5.01 µM (active)
same,outcome,[4],inactive
C[N+]12CCC(CC1)C(OC(=O)C(O)(c1ccccc1)c1ccccc1)C2 (stereo unspecified),Potency,[5],inactive
same,outcome,[4],inactive
CC(C(=O)O)c1cccc(Oc2ccccc2)c1 (stereo unspecified),Potency,[5],inactive
same,outcome,[4],inactive
CCCc1ncc(C[n+]2ccccc2C)c(N)n1,Potency,[5],inactive
same,outcome,[4],inactive
Nc1ccc(C(=O)NCC(=O)O)cc1,Potency,[5],inactive
same,outcome,[4],inactive
CC(C)NCC(O)c1ccc2ccccc2c1 (stereo unspecified),Potency,[5],inactive
same,outcome,[4],inactive
OCCOCCN1CCN(C2=Nc3ccccc3Sc3ccccc32)CC1,outcome,[4],inactive
COc1ccc(CN(CCN(C)C)c2ncccn2)cc1,Potency,[5],inactive
same,outcome,[4],inactive
CC(=O)Nc1ccc(S(=O)(=O)Nc2ccc([N+](=O)[O-])cc2)cc1,outcome,[4],inactive
CCCCc1cc2ccccc2c(OCCN(C)C)n1,Potency,[1],2 µM (active)
CNCCc1ccccn1,Potency,[5],inactive
same,outcome,[4],inactive
COc1cc(NS(=O)(=O)c2ccc(N)cc2)ncn1,outcome,[4],inactive
CCN(CC)CCNC(=O)c1cc(Br)c(N)cc1OC,outcome,[4],inactive
Cc1ccccc1OCC(O)CO (stereo unspecified),outcome,[4],inactive
CCN(CC)CCOC(=O)C(Cc1cccc2ccccc12)CC1CCCO1 (stereo unspecified),outcome,[6],inactive
same,outcome,[4],inactive
CCN(CC)CCNC(=O)COc1ccc(OC)cc1,outcome,[4],inactive
